PI5P4K alpha inh = blocks human PI5P4K alpha kinase activity; P48426; max response, %; PI5P4Kalpha enzyme, ADP-Glo luminescence, 60 min; hits give low values; 330,000 tested, 1.2% active; active = max response of -50% or lower; inconclusive = between -30% and -50%; inactive = -30% or higher; note: value at the top dose of about 77 µM; % is set by controls: 0 for no effect and ±100 for the full control effect
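ADP-Glo luminescence end-point read after a 60 min room-temperature kinase reaction of PI5P4Kalpha plus substrate, initiated with ATP at 5 microM final. Buffer: 0.038 M HEPES pH 7.4, EGTA, 0.1% CHAPS, 5% DMSO.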
BAZ2B inh = BAZ2B (human) inhibition; Q9UIF8; AlphaScreen BAZ2B-H3K14Ac peptide displacement; Potency, µM (series often up to 114 µM), inactives show top-dose activity change, negative = inhibition, actives largely listed as inhibitors; 360,000 tested, 4.4% active; note: potency is the fitted concentration of half-maximal effect; % is set by controls: 0 for no effect and ±100 for the full control effect; nearly all actives have a fitted effect of over 60% in size
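Compounds, titrated to a top concentration of 110 uM, were incubated 30 min at room temperature with preformed BAZ2B/acetyl-K14 H3 peptide complex (50 nM each). Proximity signal was measured by AlphaScreen after 20 min with beads.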
HP1b binding inh = blocks HP1-beta chromodomain binding to methylated histone tails; P83916; AlphaScreen HP1-beta / biotin-H3K9me3 peptide binding; Potency, µM (top dose mostly 114 µM), for the others: top-dose activity change, negative = inhibition, hits mostly inhibitors; 390,000 tested, 0.56% active; note: potency is the fitted concentration of half-maximal effect; nearly all actives have a fitted effect of over 70% in size
Target sequence (P83916 whole entry, looked up): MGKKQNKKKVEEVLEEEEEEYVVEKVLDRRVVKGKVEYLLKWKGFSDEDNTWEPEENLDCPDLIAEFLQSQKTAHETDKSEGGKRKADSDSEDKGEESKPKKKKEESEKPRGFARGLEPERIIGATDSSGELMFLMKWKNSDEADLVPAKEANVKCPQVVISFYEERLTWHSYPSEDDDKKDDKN
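AlphaScreen: HP1-beta (50 nM) preformed 30 min with biotin-H3(1-18)K9me3 peptide (50 nM) in PBS pH 7.4, 0.01% Tween-20. Compound added for 30 min at RT, then streptavidin donor/nickel chelate acceptor beads (10 ug/mL) for 30 min.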
L3MBTL1 inh = L3MBTL1 (human) inhibition; 230,000 tested, 0.66% active; Potency, µM (highest dose often 57.1 µM), without a hit: at the top dose activity, negative = inhibition, hits mostly inhibitors; AlphaScreen L3MBTL1–H3K9me1 peptide binding; AID 485360; note: potency is the fitted concentration of half-maximal effect; % is set by controls: 0 for no effect and ±100 for the full control effect; nearly all actives have a fitted effect of over 60% in size
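First, the protein-peptide complex forms for 30 min at room temperature (L3MBTL1 50 nM, biotinylated H3K9me1 peptide 75 nM). Next, compounds are pin-transferred and incubated 30 min. Finally, AlphaScreen beads are added and read after 30 min.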
JMJD2A Tudor = inhibitors of human JMJD2A Tudor domain. O75164. AlphaScreen JMJD2A-Tudor / H3K4me3 peptide binding. Potency, µM (top dose mostly 114 µM), for inactives: at the highest dose activity change, negative = inhibition, usual class: inhibitors. 390,000 tested, 4.4% active. AID 504339; note: potency is the fitted concentration of half-maximal effect; % is set by controls: 0 for no effect and ±100 for the full control effect; nearly all actives have a fitted effect of over 50% in size
G9a inh = blocks human histone lysine methyltransferase G9a; Potency, µM (doses to about 102 µM), for inactives: top-dose activity, negative = inhibition, hits mostly inhibitors; Q96KQ7; 350,000 tested, 8.8% active; AID 504332; G9a H3K9 monomethylation, AlphaScreen, 2 h; note: potency is the fitted concentration of half-maximal effect; % is set by controls: 0 for no effect and ±100 for the full control effect; nearly all actives have a fitted effect of over 75% in size
Target sequence (Q96KQ7 913-1193 limits assumed): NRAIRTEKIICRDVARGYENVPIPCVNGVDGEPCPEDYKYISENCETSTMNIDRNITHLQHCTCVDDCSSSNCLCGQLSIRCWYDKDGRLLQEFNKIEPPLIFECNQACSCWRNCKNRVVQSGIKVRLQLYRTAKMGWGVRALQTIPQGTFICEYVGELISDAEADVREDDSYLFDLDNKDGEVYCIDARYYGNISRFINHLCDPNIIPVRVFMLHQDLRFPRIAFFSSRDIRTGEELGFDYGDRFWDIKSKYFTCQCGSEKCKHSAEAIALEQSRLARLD
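Readings reflect AlphaScreen signal from monomethyl-H3K9 antibody detection. HMT at 20 nM; substrate b-H3K9 500 nM; cofactor SAM 20 uM; 2 h RT reaction; compounds tested as titrations in qHTS with 15 min preincubation.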
Numbers without * were called inactive; ? = inconclusive; nt = no result given; ! = not confirmed by another sample; [ ] = another dose, or the depositor's remark. Compounds with a hit are over-represented: about 11% of the library has one in this group of screens. Unless noted, calls come from the whole dose curve; as a rule, active = well fitted inhibition curve with a large enough effect; inconclusive = small, poorly fitted or top-dose-only effect; inactive = no such curve, though single readings can be large or run the other way.

SMILES	PI5P4K alpha inh	BAZ2B inh	HP1b binding inh	L3MBTL1 inh	JMJD2A Tudor	G9a inh
O=S(=O)(NCCc1csc2nc(-c3ccc(F)cc3)nn12)c1ccc2c(c1)OCCO2	nt	-2%	27%	nt	-6%	?
Cc1ccc(NC(=S)Nc2cccc3cnccc23)c(C)c1	3	-22%	-10%	1%	-14%	50µM*
COc1ccc2[nH]c3c(=O)n(Cc4ccc(C(=O)N5CCCC5)cc4)c(=S)[nH]c3c2c1	-21	-21%	?	nt	6.3µM*	7.9µM*
O=C(CCCn1c2ccccc2c(=O)c2ccccc21)Nc1cccc(Cl)c1	nt	56%	110%	nt	58%	101%[59 µM]
CCOC(=O)c1cnc(SCC(=O)Nc2cc(OC)ccc2OC)nc1N	-3	?	27%	nt	-34%	-28%[59 µM]
COc1ccc(/C(C)=N/N2CCCCC2)c(O)c1	-8	2%	40%	nt	14%	8%
CC(=O)c1cccc(NC(=O)c2onc(C)c2Cl)c1	-2	-15%	37%	nt	-4%	-24%
O=C(/C=C/c1ccc(F)cc1)NC(=S)NNC(=O)c1cnccn1	0	2.8µM*	2%	nt	7.9µM*	50µM*
COc1ccc(C2NC(=O)NC(C)=C2C(C)=O)cc1 (stereo not given)	?	3%	18%	-19%	-16%	13µM*
NC1(C(=O)O)CC1	-2	nt	28%	nt	3.2µM*	7.1µM*!
Cc1cccc(N2CCN(C(=O)c3cc4c(=O)n(C)c5ccccc5c4s3)CC2)c1C	nt	nt	33%	nt	4%	4%[59 µM]
CC1CCc2cc(F)ccc2N1C(=O)c1cc2nc(-c3ccco3)cc(C(F)(F)F)n2n1 (stereo not given)	-10	3%	26%	7%	2%	50µM*
COc1cccc(C2NC(=O)NC(O)(C(F)(F)F)C2C(=O)c2cccnc2)c1OC (stereo not given)	0	18%	20%	1%	-23%	50µM*
N#C/C(=C\c1c[nH]c2ccccc12)C(=O)c1ccc(O)c(O)c1	nt	nt	nt	nt	nt	18µM*
COc1ccccc1C(=O)NC(=O)Nc1ccc(-n2nc(C(F)(F)F)cc2C(F)(F)F)cc1	nt	-9%	39%	nt	-7%	7%[59 µM]
CCOc1ccc2oc(=O)cc(CN3CCN(c4cc(C)ccc4C)CC3)c2c1	nt	-2%	23%	nt	-19%	-4%[59 µM]
Nc1nc(-c2ccc(Br)cc2)cs1	7	50µM*	-13%	nt	79µM*	?
Cc1ccc(NC(=O)CN2C(=O)N/C(=C/c3ccc(C)s3)C2=O)cc1	-8	10%	32%	3%	2%	?
O=C1CSC(=S)N1/N=C/c1c(F)cccc1F	-29	-20%	-39%	nt	?	50µM*
Cc1ccc(C(=O)NNC(=O)c2ccccc2)cc1S(=O)(=O)N1CCCCC1	-2	1%	54%	-1%	6%	-8%[12.7 µM]
O=C1CC(c2nc3ccccc3[nH]2)CN1c1cccc(Cl)c1 (stereo not given)	nt	1%	36%	nt	3%	3%[59 µM]
CC(=O)Nc1ccc(-c2csc(N/N=C\c3ccncc3)n2)cc1	-23	-13%	5%	nt	?	8.9µM*
Cc1ccc(S(=O)(=O)NCCc2nnc3ccc(SCc4cccc(F)c4)nn23)cc1	nt	-35%	36%	nt	-13%	3%[59 µM]
Cc1ccc(NC(=O)Nc2nnc(N(C)C3CCCCC3)s2)c(Cl)c1	nt	-6%	-14%	nt	-20%	-9%[59 µM]
CCOC(=O)c1c(C)n(C)c2ccc(O)c(CN3CCC(C)CC3)c12	-2	7%	5%	-6%	-19%	?
Cc1nnc(C)c2c(C)n(C(C)c3ccccc3)c(C)c12 (stereo not given)	-18	-20%	-8%	-20%	?	3%[59 µM]
Brc1ccc(C2=Nc3cccc4cccc(c34)N2)o1	-17	?	45µM*	-2%	?	16µM*
C[n+]1ccccc1/C=C/c1cc(Br)ccc1O	-6	-20%	27%	nt	-22%	22%[2.33 µM]

Assay outcomes (PubChem BioAssay)
